This note sets out measurements from PubChem BioAssay (Tox21).

Values without a mark were called inactive. Inconclusive results are not listed. The source made the active and inactive calls. Unless noted, the call rests on the fitted dose curve; in most records, active means well fitted curve in the direction sought with a large enough effect in the repeat runs; inconclusive means weak or mixed curves; inactive means no such curve, though single readings can be large; an effect the other way counts as inactive or inconclusive.

The target of experiment [1] is Thyrotropin receptor (Homo sapiens) (UniProt P16473). Briefly: qHTS assay to identify small molecule agonists of the thyroid stimulating hormone receptor (TSHR) signaling pathway (AID 1224843; calls by dose curve; further: nearly all actives have a fitted effect of over 45% in size; further: potency means the concentration at half of the fitted maximal effect). The essentials:
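HEK293/TSHR, 800 cells/well; cpd 30 min RT; add cAMP-d2 + anti-cAMP-cryptate, 1 h RT; fluorescence read on plate reader. 15-pt titration, n=3.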

The nature of experiment [2]: qHTS assay to identify small molecule agonists of the hypoxia (HIF-1) signaling pathway - cell viability counter screen (AID 1224844; calls by dose curve; further: nearly all actives have a fitted effect of over 50% in size). The essentials: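 HRE-bla ME-180; 0.5% dFBS; cpd 17 h, 37C, 5% CO2; CellTiter-Glo lum., 30 min RT, post-FRET read, same wells.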
Experiment [3] can be described thus: qHTS assay to identify small molecule agonists of H2AX (AID 1224845; active means well fitted activation curve with a large enough effect in the signal ratio in the repeat runs, not every such curve was filed as active; the % refers to the signal ratio). An outline of the steps:
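Wild-type CHO-K1 cells, plated overnight, exposed 3hr at 37C to 15 concentrations (0.76% DMSO final). Lysed, then HTRF anti-pH2AX (S139) cryptate and anti-H2AX-d2 antibodies, 24 hr room temperature; 665/620 nm emission read.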

A short description of experiment [4]: qHTS assay to identify small molecule agonists of the hypoxia (HIF-1) signaling pathway (AID 1224846; active means well fitted activation curve with a large enough effect in the signal ratio in the repeat runs, not every such curve was filed as active; the % refers to the signal ratio). The essentials:
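Reporter induction in HRE-bla ME-180 cells is taken as agonism: cells sit 5 hrs after plating, receive compounds or DMSO only, incubate 17 hrs at 37C under 5% CO2, and are loaded with CCF4-AM for beta-lactamase FRET measurement.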

The nature of experiment [5]: qHTS RealTime-Glo MT Cell Viability Assay in HepG2 cells - 24 hour (AID 1224867). Further: nearly all actives have a fitted effect of over 50% in size. The essentials:
(§1)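 Real-time, nonlytic viability: 600 HepG2 cells/well mixed with NanoLuc enzyme plus prosubstrate; 5 h settle, compound (DMSO) added by pintool; luminescence monitored over 40 h at 37 C.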

Experiment [6] can be described thus: qHTS RealTime-Glo MT Cell Viability Assay in HEK293 cells - 32 hour (AID 1224868). Further: nearly all actives have a fitted effect of over 50% in size. Further: potency means the concentration at half of the fitted maximal effect. An outline of the steps:
(§2)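 Cells + reagent dispensed (600 cells/well, HEK293) → 5 h at 37 C/5% CO2 → 23 nL compound in DMSO pinned → 40 h at 37 C → luminescence read at 0, 8, 16, 24, 32, 40 h.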

Experiment [7] can be described thus: qHTS RealTime-Glo MT Cell Viability Assay in HepG2 cells - 40 hour (AID 1224870). Further: nearly all actives have a fitted effect of over 50% in size. An outline of the steps: (§3)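 HepG2 cells (600/well) mixed with RealTime-Glo MT reagent, settled 5 h at 37 C/5% CO2 before compound addition. Nonlytic NanoLuc luminescence from viable-cell prosubstrate reduction read repeatedly during 40 h treatment at 37 C.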
The nature of experiment [8]: qHTS RealTime-Glo MT Cell Viability Assay in HEK293 cells - 16 hour (AID 1224872). An outline of the steps:
as §2

Experiment [9] is described as follows: qHTS RealTime-Glo MT Cell Viability Assay in HepG2 cells - 8 hour (AID 1224873). Further: nearly all actives have a fitted effect of over 55% in size. The essentials: as §3
Experiment [10] can be described thus: qHTS RealTime-Glo MT Cell Viability Assay in HEK293 cells - 40 hour (AID 1224874). Further: nearly all actives have a fitted effect of over 50% in size. Conditions: RealTime-Glo luminescence; max response: stronger effect = lower value. An outline of the steps: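 HEK293 + NanoLuc + prosubstrate, 600 cells/well; 5 h, 37 C/5% CO2; compound 23 nL in DMSO by pintool; 37 C; luminescence read at 0, 8, 16, 24, 32 and 40 h time points.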
Experiment [11] can be described thus: qHTS RealTime-Glo MT Cell Viability Assay in HepG2 cells - 32 hour (AID 1224877). Further: nearly all actives have a fitted effect of over 55% in size. The essentials:
as §1

Experiment [12] is described as follows: A CellTox Green Cytotoxicity Assay to monitor cytotoxicity in HepG2 cells - 40 hour (AID 1224879). Further: nearly all actives have a fitted effect of over 40% in size. Further: potency means the concentration at half of the fitted maximal effect. An outline of the steps: (§4)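 Measurements at 0, 8, 16, 24, 32 and 40 h of treatment captured CellTox Green fluorescence in HepG2 cells that had been co-plated with reagent and preincubated 5 h at 37 C/5% CO2.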
The nature of experiment [13]: qHTS assay to identify small molecule agonists of H2AX - cell viability counter screen (AID 1224847; calls by dose curve; further: top concentration of the series differs between compounds; nearly all actives have a fitted effect of over 30% in size). An outline of the steps:
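Read-out: CellTiter-Glo luminescence, 30 min RT. Cells: wild-type CHO-K1, 1000/well, 10% FBS, plated overnight at 37C. Treatment: 15 concentrations, 3 hr, 37C, 0.76% DMSO.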

The nature of experiment [14]: A CellTox Green Cytotoxicity Assay to monitor cytotoxicity in HEK293 cells - 0 hour (AID 1224869). Further: nearly all actives have a fitted effect of over 50% in size. An outline of the steps:
(§5)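 Tox21 screen in HEK293: membrane-impermeant cyanine dye fluoresces on binding dead-cell DNA; compound pinned 5 h post-seeding, plates held at 37 C, signal read repeatedly through 40 h.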

Experiment [15] is described as follows: A CellTox Green Cytotoxicity Assay to monitor cytotoxicity in HEK293 cells - 40 hour (AID 1224871). Further: nearly all actives have a fitted effect of over 45% in size. An outline of the steps: as §5
Experiment [16] in a line: A CellTox Green Cytotoxicity Assay to monitor cytotoxicity in HEK293 cells - 24 hour (AID 1224875). Further: nearly all actives have a fitted effect of over 45% in size. An outline of the steps:
as §5

Experiment [17] can be described thus: A CellTox Green Cytotoxicity Assay to monitor cytotoxicity in HepG2 cells - 16 hour (AID 1224876). Further: nearly all actives have a fitted effect of over 45% in size. The essentials: as §4
A short description of experiment [18]: A CellTox Green Cytotoxicity Assay to monitor cytotoxicity in HepG2 cells - 24 hour (AID 1224878). Further: nearly all actives have a fitted effect of over 45% in size. An outline of the steps:
as §4

Experiment [19] is described as follows: qHTS assay to identify small molecule antagonists of the estrogen related receptor (ERR) signaling pathway from Tox21 library (AID 1224848). Further: nearly all actives have a fitted effect of over 50% in size. The essentials: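 Compounds dissolved in DMSO are pin-transferred onto ERR reporter cells (2,000 per well) that have settled for 6 h at 37 C. Plates then incubate 18 h at 37 C before ONE-Glo luciferase reagent and a luminescence read 30 min later.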

Experiment [20] in a line: qHTS assay to identify small molecule agonists of the estrogen related receptor (ERR) signaling pathway from Tox21 library (AID 1224849; calls by dose curve; further: nearly all actives have a fitted effect of over 15% in size). The settings on record: ERR reporter cell line, ONE-Glo luciferase, 18 h; at 92.4 µM (top of the series) unless noted. An outline of the steps: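 Tox21 compounds tested for ERR agonism in an NTP reporter cell line: 18 h treatment at 37 C, then ONE-Glo luminescence.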
On the % scale 0 is the no-effect control and ±100 the full control effect.

Sequence of Thyrotropin receptor (Homo sapiens) (P16473 whole entry, looked up): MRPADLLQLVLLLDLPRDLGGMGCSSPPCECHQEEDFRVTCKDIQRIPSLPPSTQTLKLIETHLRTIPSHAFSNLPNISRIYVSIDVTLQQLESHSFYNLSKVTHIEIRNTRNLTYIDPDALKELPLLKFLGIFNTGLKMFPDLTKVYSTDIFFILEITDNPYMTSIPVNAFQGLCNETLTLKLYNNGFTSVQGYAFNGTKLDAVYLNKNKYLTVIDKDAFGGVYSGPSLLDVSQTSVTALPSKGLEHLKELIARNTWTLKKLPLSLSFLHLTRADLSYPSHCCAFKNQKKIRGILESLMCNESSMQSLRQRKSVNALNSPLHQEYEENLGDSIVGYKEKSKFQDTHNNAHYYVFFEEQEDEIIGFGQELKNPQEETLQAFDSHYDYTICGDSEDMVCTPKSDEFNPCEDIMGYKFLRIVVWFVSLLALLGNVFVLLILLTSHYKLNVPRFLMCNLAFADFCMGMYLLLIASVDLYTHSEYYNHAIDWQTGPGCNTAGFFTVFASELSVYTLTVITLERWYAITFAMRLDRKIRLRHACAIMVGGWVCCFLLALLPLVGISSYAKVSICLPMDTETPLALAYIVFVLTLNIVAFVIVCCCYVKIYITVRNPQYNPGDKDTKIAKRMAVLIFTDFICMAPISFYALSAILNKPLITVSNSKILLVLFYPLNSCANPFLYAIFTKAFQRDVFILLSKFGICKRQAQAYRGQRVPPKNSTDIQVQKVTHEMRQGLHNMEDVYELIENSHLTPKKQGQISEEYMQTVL

As for `c1ccc(CCNc2nc(-c3ccccc3)cs2)cc1`, the Potency entry in experiment [1], in experiment [2], in experiment [3], in experiment [6], in experiment [7] and in experiment [8] was “inactive” each time. Moreover, the Potency result in [11] and in [12] was “inactive” each time. For the same compound, the compound was called inactive in [4], in experiment [5] and in experiment [9]. Besides, the max response in experiment [10] is -22.9%.

With `CC(Cc1ccccc1)(NC(=O)CN)c1ccccc1` (stereo not given), the Potency entry in experiment [1], in [2], in [3], in experiment [13], in [6] and in experiment [14] was “inactive” throughout. The Potency entry in [15], in experiment [8], in experiment [16], in experiment [17], in experiment [11] and in experiment [12] was “inactive” in each case. Besides, the compound was called inactive in [4] and in experiment [9]. Also, the max response in [10] was -3.14%.

For the compound `CCOC(=O)CC(O)(CC(=O)OCC)C(=O)OCC`, the Potency entry in [1], in [2], in experiment [3], in experiment [13], in experiment [7] and in experiment [15] was “inactive” each time. For the same compound, the Potency result in [8], in experiment [16], in experiment [17], in [11], in experiment [18] and in experiment [12] was “inactive” throughout. Also, the call in experiment [4], in experiment [5] and in [9] was inactive.

With `c1ccc(CN(Cc2ccccc2)Cc2ccccc2)cc1`, the figures for the Potency in experiment [1] and in [12] were 17.2 µM (active) and 15.5 µM (active), respectively. Besides, the Potency entry in experiment [2], in experiment [3], in [6], in experiment [7], in experiment [15] and in [8] was “inactive” throughout. For the same compound, the Potency result in [16], in [17] and in [11] was “inactive” throughout. For the same compound, the compound was classed as inactive in experiment [4], in [5] and in experiment [9]. Also, the max response in experiment [10] was 4.19%.

Regarding `O=C1c2ccccc2C(=O)C1c1ccc2ccccc2n1`, the Potency entry in experiment [1], in experiment [2], in experiment [3], in experiment [13], in [17] and in experiment [11] was “inactive” each time. The Potency result in experiment [18] and in [12] was “inactive” throughout. The compound was classed as inactive in experiment [4], in [5] and in experiment [9].

Take `O=C1OC(=O)C2CC=CCC12` (stereo not given): the Potency result in [1], in experiment [2], in experiment [3], in experiment [6], in experiment [14] and in experiment [7] was “inactive” each time. In addition, the Potency entry in [15], in experiment [8], in [16], in [17], in experiment [11] and in experiment [18] was “inactive” each time. Also, the Potency result in experiment [12] was “inactive”. In addition, the compound was classed as inactive in experiment [4], in experiment [5] and in [9]. For the same compound, the max response in experiment [10] is 0.701%.

Take `N#CCCCC(C#N)CCC#N` (stereo not given): the Potency result in [1], in experiment [2], in experiment [3], in experiment [19], in [14] and in [7] was “inactive” in each case. For the same compound, the Potency result in experiment [15], in experiment [8], in experiment [16], in [17], in experiment [11] and in [18] was “inactive” throughout. Also, the Potency entry in experiment [12] is “inactive”. Moreover, the compound was classed as inactive in experiment [4], in [5] and in experiment [9]. Further, the activity change, positive = activation in experiment [20] was 0.869%. Also, the max response in experiment [10] is 17.1%.

As for `CCOc1ccccc1O`, the Potency result in experiment [1], in experiment [2], in [3], in experiment [13], in experiment [14] and in experiment [7] was “inactive” throughout. For the same compound, the Potency entry in experiment [15], in experiment [8], in experiment [16], in experiment [17], in experiment [11] and in experiment [18] was “inactive” throughout. In addition, in experiment [12], the Potency result is “inactive”. The call in experiment [4] and in [9] was inactive. For the same compound, the Potency in [6] is 1.74 µM (active). Besides, in [10], the max response is -54.1%.
